Rows were chosen to be rich in hits. Some 9.4% of all compounds tested hit in one or more screens of this group.
Pf growth 48h = inhibits P. falciparum growth in the first generation, 48 h. P. falciparum luciferase growth in erythrocytes, 48 h. Potency, µM (titrated, usually from 28.7 µM), for the others: top-dose activity change, negative = inhibition, hits mostly inhibitors. 310,000 tested, 5.9% active. AID 504832; further: on the % scale 0 is the no-effect control and ±100 the full control effect
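A one-generation exposure of luciferase-tagged malaria parasites in RPMI 1640/Albumax erythrocyte culture, 37 C and 5% CO2. Inhibition is inferred from decreased luminescence after adding detection reagent.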
AMA1 RON2 block = disrupts binding of P. falciparum AMA1 to RON2. 360,000 tested, 0.2% active. AlphaScreen AMA1-biotinylated RON2 peptide binding. Potency, µM (top dose mostly 58.2 µM), for the others: top-dose activity change, negative = inhibition, usual class: inhibitors. AID 720542;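 further: 0% = vehicle wells and -100% = peptide control; nearly all actives have a fitted effect of over 45% in size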
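AMA1 (3D7) with his tag at 25 nM final met compounds first, then biotinylated RON2 peptide at 25 nM; detection used donor plus acceptor beads, 10 µg/mL apiece, read by AlphaScreen after 30 min at room temperature.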
Pf growth 96h = P. falciparum growth inhibition at 96 hour, primary screen for plastid delayed-death inhibitors; P. falciparum luciferase reporter growth, 96 h; Potency, µM (top dose mostly 28.7 µM), for the others: top-dose activity change, negative = inhibition, most hits filed as inhibitors; 320,000 tested, 6.9% active; AID 504834; further: on the % scale 0 is the no-effect control and ±100 the full control effect
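96 h incubation, 37 C, 5% CO2, of luciferase-reporter P. falciparum-infected RBCs (2% hematocrit, 0.05% parasitemia final) with test compounds; endpoint luminescence.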
SARS PLP yeast = inhibitors of SARS-CoV papain-like protease in yeast. AID 485353. S. cerevisiae expressing SARS-CoV PLpro, growth rescue. 330,000 tested, 0.19% active. Potency, µM (titrated, usually from 32.9 µM), for the others: at the highest dose activity, positive = growth rescue, hits mostly activators; calls by dose curve; further: 0% is about no effect; nearly all actives have a fitted effect of over 55% in size
* marks the source's active call; other numbers are inactive results; ? = inconclusive; . = not tested or not shown; [ ] = dose if it differs, or a comment. Unless noted, the call rests on the fitted dose curve; in most records, active means well fitted curve in the direction sought with a large enough effect; inconclusive means small, poorly fitted or top-dose-only effect, or another doubt; inactive means no such curve, though single readings can be large; an effect the other way counts as inactive or inconclusive. Potency means the concentration at half of the fitted maximal effect.

SMILES | Pf growth 48h | AMA1 RON2 block | Pf growth 96h | SARS PLP yeast
Cc1ccc(S(=O)(=O)N(CC(=O)N2CCN(c3ccccc3F)CC2)C2CCCCC2)cc1 | . | -15.7% | 10.4µM* | 2.6%[6.58 µM]
COc1ccc(Oc2coc3cc(OCC(=O)N4CCCCC4)ccc3c2=O)cc1 | ? | . | ? | 13.8%
O=C(CN(Cc1ccc(F)cc1)S(=O)(=O)c1ccccc1)N1CCCCC1 | ? | 4.6% | 4.15µM* | 0.6%
C#CCNC(=O)C1=C[C@H](c2ccccc2)C[C@H](OCCCCO)O1 | ? | 2.7% | ? | 0.6%
COc1ccc(-c2nc3ccc(Cl)cn3c2Cc2cccc(F)c2)cc1OC | . | -18.3% | . | .
Cc1ccn2cc(C(=O)Nc3nnc(C)s3)nc2c1 | 63.0% | 54.3% | 4.15µM* | 10.9%
Cn1c(SCCCC(=O)c2ccc(F)cc2)nnc1-c1ccncc1 | ? | 2.6% | 10.4µM* | 2.6%
O=c1nc2n(c3cc(Cl)c(S(=O)(=O)N4CCOCC4)cc13)CCCCC2 | -17.1% | 16.2% | 9.28µM* | 2.3%
CCC(=O)Nc1ccc(C(=O)CSc2nnc(-c3ccc(NS(C)(=O)=O)cc3)n2C)cc1OC | -19.2% | 2.6% | 0.465µM* | 3.5%
O=C1C=C(Nc2ccc(O)cc2)C(=O)c2ccccc21 | 97.9% | ? | -103.9% | -1.3%
Cc1csc(NC(=O)CSc2nnnn2C)n1 | 203.2% | 20.2% | 9.28µM* | 15.5%
O=C1C2C3C=CC(CC3)C2C(=O)N1/N=C/c1c(O)ccc2ccccc12 (stereo not given) | 27.5% | 41.0% | 10.5% | 6.7%
CCOc1ccc2nc(SCC(=O)Nc3cccc(S(=O)(=O)NC4=NCCCCC4)c3)[nH]c2c1 | 11.7µM* | 23.2% | ? | 0.7%
CS(=O)(=O)N(CC(=O)N1CCCC1)Cc1ccc(F)cc1 | 42.1% | -4.1% | ? | 1.4%
C=CCNC(=O)C1CC(=O)N(c2ccc(OCc3ccc(F)cc3)cc2)C1 (stereo not given) | 156.4% | -4.6% | 11.7µM* | -2.6%
O=C(NCCO)c1cccc2c1C(=O)c1ccccc1-2 | 33.0% | -3.9% | 49.1% | -3.6%
COc1ccc(NC(=O)Cc2ccc(Cl)cc2)cc1S(=O)(=O)N1CCCCC1 | ? | -5.4% | 10.4µM* | 1.3%
Cc1cccc(-c2nc(-c3ccncc3)no2)c1 | 197.7% | 7.2% | 10.4µM* | -9.6%
COCCOC(=O)c1[nH]c2c(c1C)C(=O)CC(c1ccco1)C2 (stereo not given) | ? | -29.3% | 37.7% | -6.6%
COc1ccc(OCC(=O)Nc2ccc(N3CCN(C(=O)c4ccccc4)CC3)c(Cl)c2)cc1 | 8.28µM* | -7.4% | -78.3% | 9.0%
O=C(NC1CCCCC1)c1cc(S(=O)(=O)N2CCOCC2)c(Cl)cc1Cl | -9.2% | -12.8% | ? | -1.4%
Cc1cccc(C(=O)Nc2ccc(N3CCN(C(=O)c4ccco4)CC3)cc2)c1 | ? | -9.8% | 29.7% | -0.1%
COc1cccc(CNC(=O)C(=O)NCCC2CCCCN2S(=O)(=O)c2ccccc2)c1 (stereo not given) | ? | 4.9% | ? | 13.2%
C(#CCN1CCOCC1)COC/C=C/c1ccccc1 | 17.8% | 0.0% | -13.9% | 3.0%
CCN(C(=O)CSc1nnc(-c2ccco2)n1Cc1ccccc1)C1CCS(=O)(=O)C1 (stereo not given) | -5.5% | 22.7% | ? | 7.1%
SMILES | Pf growth 48h | AMA1 RON2 block | Pf growth 96h | SARS PLP yeast
CC(=O)N1CCSc2ccc(S(=O)(=O)NCc3ccc(F)cc3)cc21 | -1.9% | -7.6% | -8.0% | -4.1%
COC(=O)c1ccc(CSc2nnc(CNC(=O)COc3ccc(Cl)cc3)o2)o1 | -11.8% | 0.0% | 5.86µM* | 8.4%
CC(C)CCOP(=O)(c1ccccc1)c1ccccc1 | 14.7µM* | -14.3% | ? | 11.9%
C#CCNC(=O)C1=C[C@@H](c2ccc(Br)cc2)C[C@@H](OCCCCO)O1 | ? | -4.7% | 8.28µM* | -3.4%
CCCC1CCCCN1 (stereo not given) | 9.8% | . | -1.6% | .
Cc1cc(N/N=C/c2ccccc2Cl)nc(NCc2ccccc2)n1 | 1.47µM* | -20.9% | ? | -71.8%
COc1ccc(S(=O)(=O)N(C)C)cc1NCC(=O)Nc1ccc(Br)c(C)c1 | 10.4µM* | -26.0% | ? | -0.3%
COC(=O)c1cc2sccc2n1Cc1nc(-c2ccc(Cl)cc2)oc1C | 12.2% | 5.4% | 10.4µM* | -3.7%
N#CC1=C2N=C(N)c3c(sc4c3CCCCC4)N2C2=C(C(=O)CCC2)C1c1ccccc1 (stereo not given) | 2.94µM* | 8.8% | 4.65µM* | 0.8%
CN(CC(=O)N1CCN(Cc2ccccc2)CC1)S(=O)(=O)c1ccc(F)cc1 | 3.6% | 4.4% | 11.7µM* | 7.6%
COc1cc(/C=C2/SC(=S)N(CC(=O)NC(C)(C)C)C2=O)cc(OC)c1OC | -3.0% | -9.7% | -8.5% | -12.5%
COc1cc(C)nc(NCc2ccccc2)n1 | 3.4% | -10.5% | ? | 2.8%
CCOC(=O)Cn1c(=O)oc2cc(S(=O)(=O)NC(C)c3ccccc3)ccc21 (stereo not given) | . | -6.7% | 8.28µM* | -12.0%
CCCCc1nc2ccccc2n1CC(=O)NN | -13.7% | 42.0% | -4.9% | -12.0%
CC(C)(C)C1CCC(C(=O)Nc2ccccc2N2CCOCC2)CC1 (stereo not given) | 9.28µM* | 3.2% | ? | 4.8%
CC1=CC2/C=C(\C)CCC(O)C(O)/C=C/C(=O)C23C(=O)NC(CC(C)C)C3C1C (stereo not given) | ? | -2.9% | 11.1% | -0.5%
CSc1nc(N)n2nccc2n1 | . | 12.0% | . | .
CN(C)c1cc[n+](/C(C(=S)Nc2ccc(SC(F)F)cc2)=C(/[O-])c2ccccc2)cc1 | 4.65µM* | -2.3% | 2.08µM* | -5.9%
CNC(=O)Oc1ccc2c(c1)[C@]1(C)CCN(C)[C@@H]1N2C | 8.28µM* | -0.3% | 3.7µM* | -12.7%
CCN(CC)C(=O)Oc1cc(COC)nc(-c2ccccc2)n1 | 10.4µM* | 5.4% | ? | 0.7%
COc1cc(OC)c(NC2=CC(=O)C(=O)c3ccccc32)cc1Cl | 0.329µM* | -14.7% | 53.4% | -0.7%
COc1ccc(C)cc1NC(=O)CNc1ccccc1CN(C)C1CCCCC1 | 14.7µM* | -9.2% | 4.65µM* | -0.3%
NS(=O)(=O)c1ccc(NC2=CC(=O)C(=O)c3ccccc32)cc1 | ? | -7.0% | 10.4µM* | .
Oc1ccc(N=Nc2ccc(Br)cc2)c(O)c1 | ? | -8.4% | 1.85µM* | -6.6%
CN(CC(=O)N1CCN(Cc2ccccc2)CC1)S(=O)(=O)c1ccc(Br)cc1 | ? | -27.0% | 31.3% | -0.5%
CSc1cccc(NC(=O)C2CC(=O)N(Cc3ccccc3)C2)c1 (stereo not given) | ? | -8.9% | 31.1% | 4.2%
Cc1ccc(N2CC(C(=O)NC3=NCCS3)CC2=O)cc1C (stereo not given) | ? | 2.0% | . | 25.9%

Screening results deposited in PubChem BioAssay by National Center for Advancing Translational Sciences (NCATS).
